# Assay results taken from PubChem BioAssay (Tox21).
# Records with an inconclusive call do not appear. A call without a number means that no potency is given here. Values without a mark were called inactive. The source made the active and inactive calls. Calls follow the shape of the dose curve; as a rule, active = well fitted cell-killing curve with a large enough effect in the repeat runs; inconclusive = weak or mixed curves, or effect the other way; inactive = flat fitted curve, though single readings scatter.
# Test: Nuclear factor erythroid 2-related factor 2/antioxidant responsive element (Nrf2/ARE) small molecule agonists: qHTS cell viability counter screen in human keratinocytes (AID 1919968); also: nearly all actives have a fitted effect of over 55% in size
# Conditions: KeratinoSens HaCaT ARE cells viability, CellTiter-Fluor, 24 h; series mostly up to 92.4 µM
# From the text: U.S. Tox21 Program National Center for Advancing Translational Sciences [NCATS] Division of Preclinical Innovation [DPI] U.S. Environmental Protection Agency [EPA] National Institutes of Environmental Health Sciences [NIEHS] National Toxicology Program [NTP] U.S. Food and Drug Administration [FDA] Tox21 Assay Overview: Oxidative stress has been implicated in the pathogenesis of a variety of diseases ranging from cancer to neurodegeneration. The antioxidant response element (ARE) signaling pathway plays an important role in the amelioration of oxidative stress. The KeratinoSens (Givaudan, Switzerland) is an in vitro test method which quantifies luciferase induction as a measure of activation of Keap1-Nrf2-antioxidationt/electrophile response element (ARE) dependant pathway in HaCaT human keratinocytes stably transfected with a selectable plasmid. The KeratinoSens assay is a cell-based assay with a reporter cell line to detect potential skin sensitizers by their ability to induce the Nrf2/ARE-response. The activation of the report gene under culture conditions can be detected by ONE-Glo Luciferase Assay System (Promega, Madison, WI). This cell line has been used to screen the Tox21 10K compound library to identify agonists that induce oxidative stress. The cytotoxicity of the Tox21 compound library against the KS-ARE cell line was tested in parallel by measuring the cell viability using CellTiter- Fluor assay system (Promega, Madison, WI) in the same wells.
# Tox21 Assay Protocol Summary: HaCaT derived cell line KeratinoSens were dispensed at 1,500 cells/5uL/well in 1536-well white wall/solid bottom plates using a Multidrop Combi (ThermoFisher Scientific, Waltham, MA) dispenser. After the assay plates were incubated at 37 C/5% CO2 for 5 h, 23 nL of compounds dissolved in DMSO, positive controls or DMSO only was transferred to the assay plate by a pintool workstation (Kalypsys, San Diego, CA). The plates were incubated at 37 C/5% CO2 for 23 h, followed by addition of 1uL/well of CellTiter-Fluor reagent into the assay plates using a Flying Reagent Dispenser (Aurora Discovery, San Diego, CA) for cell viability readout that measures cytotoxicity. After 1 h incubation at 37 C/5% CO2 the fluorescence intensity was measured using a ViewLux (PerkinElmer, Shelton, CT) plate reader.
# Potency is read from the fitted curve at half-maximal effect.
Compound,Potency,"activity change, negative = cytotoxicity"
Nc1ccn([C@H]2CS[C@@H](CO)O2)c(=O)n1,inactive,–
O=C1C=CC(=O)N1,28 µM (active),–
C[C@H](CCC(=O)O)[C@H]1CC[C@H]2[C@@H]3CC[C@@H]4C[C@H](O)CC[C@]4(C)[C@H]3CC[C@]12C,inactive,–
CCCCCCCCCCCCCOC(=O)CCSCCC(=O)OCCCCCCCCCCCCC,–,-1.71% [at 19 µM]
CCCCC(CC)COS(=O)(=O)O (stereo not given),inactive,–
CC(C)(C)c1cc(O)c(C(C)(C)C)cc1O,inactive,–
O=C(OCC(COC(=O)c1cccnc1)(COC(=O)c1cccnc1)COC(=O)c1cccnc1)c1cccnc1,inactive,–
O=C(O)C(c1ccc(Cl)cc1)c1ccc(Cl)cc1,inactive,–
COc1ccccc1N1CCN(CC(O)COc2cccc3ccccc23)CC1 (stereo not given),inactive,–
CC(=O)Nc1cccc(N)c1,inactive,–
COc1cc(S(=O)(=O)Nc2ccccc2)c(OC)cc1N,inactive,–
COc1cc(C(C)=O)ccc1OCCCN1CCC(c2noc3cc(F)ccc23)CC1,inactive,–
CC(Cc1cccc(C(F)(F)F)c1)NCCOC(=O)c1ccccc1 (stereo not given),inactive,–
CC[C@H](C)COC(=O)/C=C/c1ccc(N=Cc2ccc(OC)cc2)cc1,inactive,–
O=S1(=O)N=C(O)c2ccccc21,inactive,–
COc1cccc2sc(N)nc12,inactive,–
CCCCNCCCC,inactive,–
Clc1sc(Cl)c(Cl)c1Cl,inactive,–
CCCc1ncc(C[n+]2ccccc2C)c(N)n1,inactive,–
C[C@@H](C1=C(CCN(C)C)Cc2ccccc21)c1ccccn1,inactive,–

Compound,Potency,"activity change, negative = cytotoxicity"
Cc1cc(O)c2c(O)c3c(O)cccc3cc2c1,inactive,–
CSCC[C@H](NC(=O)[C@H](Cc1c[nH]c2ccccc12)NC(=O)CCNC(=O)OC(C)(C)C)C(=O)N[C@@H](CC(=O)O)C(=O)N[C@@H](Cc1ccccc1)C(N)=O,inactive,–
CCCCCCCCCCCCCCCCCCCl,–,-0.678% [at 8.39 µM]
CC(C)(C)CCCCCCOC(=O)c1ccccc1C(=O)OCCCCCCC(C)(C)C,inactive,–
Cc1ccc(C)c([N+](=O)[O-])c1,inactive,–
CCCC(=O)OCCC(C)CCC=C(C)C (stereo not given),inactive,–
CC(C)(C)C1CCCCC1=O (stereo not given),inactive,–
CCOC(=O)NCCOc1ccc(Oc2ccccc2)cc1,inactive,–
OCC1CC=CCC1 (stereo not given),inactive,–
CCN(C)C(=O)Oc1cccc([C@H](C)N(C)C)c1,inactive,–
O=C1CCCCCO1,inactive,–
CCCOC(=O)c1c(Cl)c(Cl)c(Cl)c(Cl)c1C(=O)OCCC,inactive,–
Cc1c(C)c2c(c(C)c1OC(=O)c1cccnc1)CC[C@@](C)(CCC[C@H](C)CCC[C@H](C)CCCC(C)C)O2,inactive,–
C=CC(C)=CCC=C(C)C,inactive,–
CCCCOC(=O)CCC(C)=O,inactive,–
CCCC(C)C(=O)O (stereo not given),inactive,–
c1ccc2occc2c1,inactive,–
Cc1ccccn1,inactive,–
CC(C)C(C)(C)C(C)(C)C(C)(C)S,inactive,–
O=C1C=CC(=O)N1c1ccccc1,27.3 µM (active),–
